The record followed here is PubChem BioAssay (Tox21).

Results filed as inconclusive are left out. Values without a mark were called inactive. Active and inactive are the calls of the source. Calls follow the shape of the dose curve; as a rule, active = well fitted activation curve with a large enough effect in the repeat runs; inconclusive = weak or mixed curves, or effect the other way; inactive = no such curve, though single readings can be large or run the other way.
% is scaled to controls: 0 for no effect and ±100 for the full control effect; potency is read from the fitted curve at half-maximal effect.

The test in a line: qHTS assay to identify small molecule agonists of the retinoic acid receptor (RAR) signaling pathway (AID 1159553). Conditions: C3RL4 RARE luciferase reporter, agonist, 6 h; series mostly up to 73.3 µM; activation: at the top concentration. The method, boiled down: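 RARE-luc C3RL4 cells; overnight attachment 37 C/5% CO2; compound (DMSO) 6 hr; luciferase reagent, 30 min RT; luminescence read-out.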
Consider `CC(C)[N+](C)(CCC(C(N)=O)(c1ccccc1)c1ccccc1)C(C)C`, for which the “activation” value is -0.438%.
The same measure, in the same setting: then `S=C=S`, with 2.45%; and `CC(C)(C)c1cc(O)ccc1O`, with -15.2%.
Turning to `CCC(C)(C#N)N=NC(C)(C#N)CC` (configuration not stated), the “activation” value was -0.413%.
Still for that read-out and setting: then `O=C(Cl)C(Cl)Cl`, with -0.901%.
For `CON(C)C(=O)Nc1ccc(Br)c(Cl)c1`, the Potency was 21.7 µM (active).
In the case of `COc1ccc(C=O)cc1O`, the “activation” value is -3.94% [at 94.8 µM].
In the case of `CCOC(=O)C(Cl)Cc1cc(-n2nc(C)n(C(F)F)c2=O)c(F)cc1Cl` (configuration not stated), the “activation” value was -11.4%.
With `CCN[C@@H](C)Cc1ccccc1`, the “activation” value was 0.297% [at 94.8 µM].
As to `O=C1C2CC=CCC2C(=O)N1SC(Cl)(Cl)Cl` (configuration not stated), the “activation” value is -2.62%.
Same read-out and setting: then `O=C(Cl)C(Cl)(Cl)Cl`, with -0.0474% [at 94.8 µM].
`CCN(CCO)CCn1c(Cc2ccccc2)nc2c1c(=O)n(C)c(=O)n2C`: the “activation” value was 0.325%.
In the case of `CCOC(=O)NC(C)(C)Cc1ccc(Cl)cc1`, the “activation” value was -0.219%.
Consider `C=CCc1cc(OC)c2c(c1)OCO2`, for which the “activation” value is 0.57% [at 94.8 µM].
Same read-out and setting: for `CN1COCN(Cc2cnc(Cl)s2)/C1=N\[N+](=O)[O-]` the value was 0.679%; for `NC(=O)CS(=O)C(c1ccccc1)c1ccccc1` (configuration not stated), 0.0569%.
On to `C1CN2CCC1CC2`, for which the “activation” value is -0.227%.
Regarding `ClC1=C(Cl)C2(Cl)C(CBr)CC1(Cl)C2(Cl)Cl` (configuration not stated), the Potency entry is “inactive”.
On to `CCC1(c2ccccc2)C(=O)N(COC)C(=O)N(COC)C1=O`, for which the “activation” value is -0.578%.
Still for that read-out and setting: then `Cc1cccc2sc3nncn3c12`, with -1.69%; and `CNC(=O)O/N=C(/CSC)C(C)(C)C`, with -1.2%.
With `CC(C)(N)Cc1ccccc1Cl`, the “activation” value is -4.87%.
